Drawing on PubChem BioAssay (Tox21), this text covers Potency and activity change, positive = activation for six compounds.

Each structure is given as a SMILES string. Values joined by “and” are separate entries in the source; they are usually repeats but may differ in a detail not shown here. Equal entries are not always repeated. Records with an inconclusive call do not appear. More than one record can exist for a structure, and the calls need not agree. Active and inactive are the calls of the source. Unless noted, the call rests on the fitted dose curve; in most records, active means well fitted curve in the direction sought with a large enough effect in the repeat runs; inconclusive means weak or mixed curves; inactive means no such curve, though single readings can be large; an effect the other way counts as inactive or inconclusive.

Assay [1] is described as follows: qHTS assay to identify small molecule agonists of the constitutive androstane receptor (CAR) signaling pathway - cell viability counter screen (AID 1224836). Further: nearly all actives have a fitted effect of over 45% in size. Further: potency means the concentration at half of the fitted maximal effect. The gist of the method: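 Using CellTiter-Fluor, viability of HepG2 cells harbouring hCAR and CYP2B6-2.2kb was measured following 23 h incubation with a 15-concentration compound series plus PK11195 (0.75 uM final).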

Assay [2] can be described thus: qHTS assay to identify small molecule antagonists of the constitutive androstane receptor (CAR) signaling pathway - cell viability counter screen (AID 1224837). Further: nearly all actives have a fitted effect of over 45% in size. Further: potency means the concentration at half of the fitted maximal effect. The method in brief:
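Multiplexed cytotoxicity read-out for the CAR antagonist screen: double-stable HepG2-CYP2B6-hCAR cells co-treated with 50 nM CITCO (final) and compound over 15 concentrations, incubated 23 hr, then assessed by CellTiter-Fluor fluorescence.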
(In qHTS, concentration-response curves come from the screen itself.)

Assay [3] addresses Nuclear receptor subfamily 1 group I member 3 (Homo sapiens) (UniProt Q14994). Put plainly: qHTS assay to identify small molecule antagonists of the constitutive androstane receptor (CAR) signaling pathway (AID 1224838). Further: nearly all actives have a fitted effect of over 40% in size. Further: potency means the concentration at half of the fitted maximal effect. The method in brief:
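Compounds were titrated across 15 concentrations onto HepG2 cells double-stably expressing hCAR and a CYP2B6-2.2kb reporter, together with 50 nM CITCO (final). After 24 h at 37 C, luciferase activity was measured by luminescence.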

For assay [4] the target is unchanged. Put plainly: qHTS assay to identify small molecule agonists of the constitutive androstane receptor (CAR) signaling pathway (AID 1224839).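 Further: HepG2 cells stably carrying human CAR and a CYP2B6 luciferase reporter; on the % scale 0 is the no-effect control and ±100 the full control effect; nearly all actives have a fitted effect of over 15% in size.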 The gist of the method: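 Double-stable HepG2 cells (hCAR, CYP2B6-2.2kb) seeded 4 h before compound addition. Exposure 24 h with 0.75 uM PK11195 final. Luciferase detected by ONE-Glo.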
Assay [5] is described as follows: qHTS assay to identify small molecule antagonists of the estrogen related receptor signaling pathway with the pleiotropic PPARgamma coactivator (PGC) from Tox21 10K library - cell viability counter screen (AID 1224840; active means well fitted cell-killing curve with a large enough effect in the repeat runs, not every such curve was filed as active; further: nearly all actives have a fitted effect of over 40% in size; further: potency means the concentration at half of the fitted maximal effect). The method in brief: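 Step one, plate 2,000 PGC/ERR cells per well; step two, incubate 6 h at 37 C/5% CO2; step three, pin-transfer compounds; step four, incubate 17.5 h; step five, add CellTiter-Fluor and read fluorescence after 30 min.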

Assay [6] is described as follows: qHTS assay to identify small molecule antagonists of the estrogen related receptor signaling pathway with the pleiotropic PPARgamma coactivator (PGC) from Tox21 10K library (AID 1224841; call rule not given here; further: actives are mostly falling curves and most rising ones were filed inactive; nearly all actives have a fitted effect of over 50% in size; further: potency means the concentration at half of the fitted maximal effect). The method in brief: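 Antagonism in this quantitative HTS is taken from loss of luciferase signal in PGC/ERR cells. Cells (2,000/well) are treated with compounds in DMSO after a 6 h settling period and read by One-Glo luminescence after 18 h.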

Assay [7] can be described thus: qHTS assay to identify small molecule agonists of the estrogen related receptor signaling pathway with the pleiotropic PPARgamma coactivator (PGC) from Tox21 10K library (AID 1224842). Further: on the % scale 0 is the no-effect control and ±100 the full control effect; nearly all actives have a fitted effect of over 15% in size. The gist of the method:
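Luminescence from One-Glo (30 min, room temperature) measured after PGC/ERR cells had 18 h at 37 C with pinned compound (23 nL in DMSO). Cells had been seeded at 2,000 per well and pre-incubated 6 h.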

Assay [8] is described as follows: qHTS assay to identify small molecule agonists of the hypoxia (HIF-1) signaling pathway - cell viability counter screen (AID 1224844; calls by dose curve; further: nearly all actives have a fitted effect of over 50% in size; further: potency means the concentration at half of the fitted maximal effect). The gist of the method:
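Tox21 10K compounds were added to HRE-bla ME-180 cells (0.5% dialyzed FBS) and incubated 17 hrs at 37C; ATP-based CellTiter-Glo luminescence then reported cell viability in the same wells.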

Assay [9] can be described thus: qHTS assay to identify small molecule agonists of H2AX - cell viability counter screen (AID 1224847; calls by dose curve; further: nearly all actives have a fitted effect of over 30% in size; further: potency means the concentration at half of the fitted maximal effect). The gist of the method: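 Quantitative HTS viability measurement: CHO-K1 wild-type cells in serum (10% FBS) medium, short 3 hr drug exposure at 37C with 0.76% DMSO, CellTiter-Glo luminescent detection.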
A short description of assay [10]: qHTS assay to identify small molecule agonists of the estrogen related receptor (ERR) signaling pathway from Tox21 library (AID 1224849; calls by dose curve; further: on the % scale 0 is the no-effect control and ±100 the full control effect; nearly all actives have a fitted effect of over 15% in size). Conditions: ERR reporter cell line, ONE-Glo luciferase, 18 h. The gist of the method: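 Agonist signal is luciferase luminescence from an ERR reporter cell line treated 18 h at 37 C with DMSO-dissolved compounds, read 30 min after ONE-Glo addition at room temperature.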

The nature of assay [11]: qHTS RealTime-Glo MT Cell Viability Assay in HepG2 cells - 24 hour (AID 1224867). Further: nearly all actives have a fitted effect of over 50% in size. Further: potency means the concentration at half of the fitted maximal effect. The gist of the method: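 Luminescence read-out: viable HepG2 cells reduce a prosubstrate to a NanoLuc substrate, giving a signal proportional to live cell number. Reads taken at 0, 8, 16, 24, 32 and 40 h of compound exposure at 37 C.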
Assay [12] is described as follows: A CellTox Green Cytotoxicity Assay to monitor cytotoxicity in HEK293 cells - 0 hour (AID 1224869). Further: on the % scale 0 is the no-effect control and ±100 the full control effect; nearly all actives have a fitted effect of over 50% in size. The gist of the method: (§1)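 Cytotoxicity was tracked continuously in HEK293 cells by a DNA-binding dye excluded from viable cells. Compounds were transferred in DMSO 5 h after seeding; fluorescence was recorded at intervals up to 40 h.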
Assay [13] in a line: A CellTox Green Cytotoxicity Assay to monitor cytotoxicity in HEK293 cells - 40 hour (AID 1224871). Further: nearly all actives have a fitted effect of over 45% in size. Further: potency means the concentration at half of the fitted maximal effect. The method in brief:
as §1

The nature of assay [14]: qHTS RealTime-Glo MT Cell Viability Assay in HEK293 cells - 16 hour (AID 1224872). Further: nearly all actives have a fitted effect of over 50% in size. Further: potency means the concentration at half of the fitted maximal effect. The gist of the method:
(§2)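 Nonlytic real-time viability readout: viable cells convert prosubstrate to NanoLuc substrate, giving luminescence proportional to live cell number. HEK293, 600 cells/well, compound added after 5 h, continuous culture at 37 C.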

For assay [15], the target named is Thyrotropin receptor (Homo sapiens) (UniProt P16473). Put plainly: qHTS assay to identify small molecule agonists of the thyroid stimulating hormone receptor (TSHR) signaling pathway (AID 1224843; calls by dose curve; further: nearly all actives have a fitted effect of over 45% in size; further: potency means the concentration at half of the fitted maximal effect; on activation: on the % scale 0 is the no-effect control and ±100 the full control effect). The method in brief:
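HEK293 cells stably bearing the thyrotropin receptor were plated at 800 cells/well and challenged with compound (30 min, RT). Accumulated cAMP was quantified via cAMP-d2 competing for cryptate-tagged antibody.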

The nature of assay [16]: qHTS assay to identify small molecule agonists of H2AX (AID 1224845; active means well fitted activation curve with a large enough effect in the signal ratio in the repeat runs, not every such curve was filed as active; the % refers to the signal ratio; further: potency means the concentration at half of the fitted maximal effect). The gist of the method: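 Phospho-H2AX Ser139 measured by HTRF (ex 320 nm; em 665 and 620 nm) after 24 hr antibody incubation. Compounds, 15 concentrations, 0.76% DMSO, were applied to CHO-K1 cells for 3hr at 37C before lysis.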
Assay [17] in a line: qHTS assay to identify small molecule antagonists of the estrogen related receptor (ERR) signaling pathway from Tox21 library (AID 1224848). Further: nearly all actives have a fitted effect of over 50% in size. Further: potency means the concentration at half of the fitted maximal effect. The gist of the method: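 Reading was by luminescence 30 min after ONE-Glo addition. Before that, ERR cells at 2,000 per well had rested 6 h at 37 C/5% CO2 and then received pin-tooled compounds in DMSO for 18 h at 37 C.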
Assay [18] in a line: qHTS RealTime-Glo MT Cell Viability Assay in HEK293 cells - 32 hour (AID 1224868). Further: nearly all actives have a fitted effect of over 50% in size. Further: potency means the concentration at half of the fitted maximal effect. The gist of the method:
as §2

Assay [19] in a line: qHTS RealTime-Glo MT Cell Viability Assay in HepG2 cells - 40 hour (AID 1224870). The gist of the method: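 Real-time viability: cells seeded at 600 per well together with NanoLuc and cell-permeant prosubstrate, compounds added after 5 h incubation. Luminescence tracked at 0, 8, 16, 24, 32 and 40 h of exposure.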
Setting [20] is: at 92.4 µM (top of the series) unless noted.

Thyrotropin receptor (Homo sapiens), sequence (P16473 whole entry, looked up): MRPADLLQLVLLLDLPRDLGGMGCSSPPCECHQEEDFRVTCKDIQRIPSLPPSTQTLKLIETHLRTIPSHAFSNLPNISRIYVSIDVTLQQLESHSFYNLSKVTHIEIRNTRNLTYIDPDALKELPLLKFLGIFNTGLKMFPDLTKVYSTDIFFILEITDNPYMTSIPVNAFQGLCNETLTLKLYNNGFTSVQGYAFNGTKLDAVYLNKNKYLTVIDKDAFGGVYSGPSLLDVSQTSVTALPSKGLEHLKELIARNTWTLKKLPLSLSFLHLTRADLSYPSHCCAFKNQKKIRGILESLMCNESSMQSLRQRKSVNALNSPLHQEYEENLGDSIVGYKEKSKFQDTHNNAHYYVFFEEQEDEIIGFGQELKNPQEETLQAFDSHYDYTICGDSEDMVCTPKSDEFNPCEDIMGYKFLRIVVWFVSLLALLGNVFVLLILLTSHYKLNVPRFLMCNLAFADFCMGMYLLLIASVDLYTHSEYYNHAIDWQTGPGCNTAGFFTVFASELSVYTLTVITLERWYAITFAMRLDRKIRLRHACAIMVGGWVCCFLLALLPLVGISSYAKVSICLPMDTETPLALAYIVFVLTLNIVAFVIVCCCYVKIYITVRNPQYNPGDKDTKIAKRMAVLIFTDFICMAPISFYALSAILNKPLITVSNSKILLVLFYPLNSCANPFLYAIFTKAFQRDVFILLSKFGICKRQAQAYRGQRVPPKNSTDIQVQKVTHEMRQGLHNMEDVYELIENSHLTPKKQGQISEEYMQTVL
Nuclear receptor subfamily 1 group I member 3 (Homo sapiens), sequence (Q14994 whole entry, looked up): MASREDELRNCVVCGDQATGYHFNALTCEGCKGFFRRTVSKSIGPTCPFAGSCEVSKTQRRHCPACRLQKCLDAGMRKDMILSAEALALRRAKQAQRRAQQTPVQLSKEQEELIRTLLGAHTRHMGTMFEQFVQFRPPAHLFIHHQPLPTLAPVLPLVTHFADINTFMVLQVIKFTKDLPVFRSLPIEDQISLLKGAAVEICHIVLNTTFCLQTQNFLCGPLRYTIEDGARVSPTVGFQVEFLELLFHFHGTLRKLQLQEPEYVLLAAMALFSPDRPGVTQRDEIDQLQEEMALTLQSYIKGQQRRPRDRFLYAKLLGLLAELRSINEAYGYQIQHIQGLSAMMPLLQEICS

Take `CC(C)CCCCCCCCCCCCCCC(=O)O`: the Potency result in [1], in [2], in [3], in assay [4], in assay [5] and in assay [6] was “inactive” throughout. Further, the Potency result in assay [7], in assay [11], in assay [12], in assay [13] and in [14] was “inactive” each time. Further, the Potency in assay [8] was 17.4 µM (active); in [9] it was 1.6 µM (active). Also, the activity change, positive = activation in [10] (setting [20]) is -17% (inactive).

In the case of `CSc1ccc(/C=C2/C(C)=C(CC(=O)O)c3cc(F)ccc32)cc1`, the Potency entry in assay [1], in assay [2], in assay [3], in assay [4], in [5] and in assay [6] was “inactive” each time. Also, the Potency entry in assay [7], in assay [15], in assay [16], in [9], in assay [17] and in [11] was “inactive” throughout. For the same compound, the Potency result in [18], in assay [12], in assay [13] and in [14] was “inactive” in each case. The activity change, positive = activation in assay [10] (setting [20]) is -7.17% [at 42.5 µM] (inactive).

As to `CCCCCCCCCCCCCCCCCC[N+](C)(C)Cc1ccccc1`, the Potency in assay [1] was 55 µM (active); in [2], 55 µM (active); in [3], 49 µM (active); in assay [5], 55 µM (active); in [6], 30.9 µM (active); in assay [15] it was 55 µM (active). For the same compound, the Potency was 24.8 µM (active) in assay [8]; 45.4 µM (active) in [9]; 19.5 µM (active) in [17]; 49.5 µM (active) in assay [11]; 2.78 µM (active) in [18]; 22.1 µM (active) in assay [19]. For the same compound, the Potency in assay [13] was 19.7 µM (active); in assay [14], 17.5 µM (active). The Potency entry in [4], in [7], in assay [16] and in [12] was “inactive” throughout. The activity change, positive = activation in [10] (setting [20]) is -81% (inactive).

Take `Cc1cc(O)c(C(C)(C)C)cc1Sc1cc(C(C)(C)C)c(O)cc1C`: the Potency in assay [1] was 48.5 µM (active); in [2] it was 54.4 µM (active); in assay [3] it was 21.6 µM (active); in [5], 30.6 µM (active); in assay [6], 21.6 µM (active); in [15], 9.67 µM (active). The Potency is 9.75 µM (active) in assay [8]; 17.9 µM (active) in assay [9]; 13.7 µM (active) in assay [17]; 43.6 µM (active) in assay [11]; 21.8 µM (active) in assay [18]; 54.8 µM (active) in assay [13]. In addition, the Potency in [14] is 24.5 µM (active). Moreover, the Potency entry in assay [4], in [7] and in [12] was “inactive” in each case. Also, the activity change, positive = activation in [10] (setting [20]) was -80.3% (inactive).

For the compound `Cc1oc(-c2ccccc2)nc1CCC(=O)c1ccc(CC2SC(=O)NC2=O)cc1` (configuration not stated), the Potency entry in assay [1], in [2], in assay [3], in assay [4], in assay [5] and in [6] was “inactive” in each case. For the same compound, the Potency result in assay [7], in [15], in assay [8], in [16], in assay [9] and in [11] was “inactive” in each case. The Potency result in assay [18], in [12], in assay [13] and in [14] was “inactive” throughout. Further, the activity change, positive = activation in assay [10] (setting [20]) is -19.2% [at 42.5 µM] (inactive).

On to `Nc1c2ccccc2nc2ccccc12`, for which the Potency result in [1], in [2], in [4], in [5], in assay [7] and in assay [15] was “inactive” throughout. In assay [12], the Potency entry is “inactive”. Moreover, the Potency in assay [3] was 956 nM (active) and 1.68 µM (active); in assay [6], 53.8 µM (active) and inactive; in [8], 13.6 µM (active); in [16], 88.6 µM (active); in assay [17], 2.69 µM (active); in assay [18] it was 7.66 µM (active) and 2.39 µM (active). Further, the Potency in assay [19] is 24.2 µM (active) and 13.4 µM (active); in assay [13], 24.2 µM (active); in assay [14] it was 19.2 µM (active). Further, the results for the activity change, positive = activation in [10] (at 42.5 µM (top of the series)) and in assay [10] (at 92.4 µM (top of the series)) were -23% (inactive) and -63.6% (inactive), respectively.
